From PubChem BioAssay
KDM4E inh = inhibitors of human JMJD2E histone demethylase. B2RXH2. JMJD2E catalytic domain, FDH-coupled NADH fluorescence (FDH is formaldehyde dehydrogenase). Potency, µM (series often up to 57.1 µM), inactives show top-dose activity change, negative = inhibition, most hits filed as inhibitors. 230,000 compounds, 1.6% hits; active = well fitted inhibition curve with a large enough effect, not every such curve was filed as active; inconclusive = small, poorly fitted or top-dose-only effect, or another doubt; inactive = no such curve, though single readings can be large or run the other way;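 note: potency is the fitted concentration of half-maximal effect; 0% = wells with enzyme and -100% = buffer wells without enzyme; nearly all actives have a fitted effect of over 50% in size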
Target sequence (B2RXH2 1-337 limits assumed): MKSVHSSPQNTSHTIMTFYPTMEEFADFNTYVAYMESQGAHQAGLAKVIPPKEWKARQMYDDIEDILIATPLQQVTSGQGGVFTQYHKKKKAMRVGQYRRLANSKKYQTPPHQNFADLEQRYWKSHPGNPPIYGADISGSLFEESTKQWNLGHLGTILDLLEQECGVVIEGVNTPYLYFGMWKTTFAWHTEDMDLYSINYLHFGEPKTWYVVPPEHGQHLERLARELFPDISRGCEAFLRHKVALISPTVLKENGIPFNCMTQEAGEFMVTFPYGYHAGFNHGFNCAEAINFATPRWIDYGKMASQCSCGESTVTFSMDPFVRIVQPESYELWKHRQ
Tau fibril ThT = inhibitors of human tau fibril formation, thioflavin T binding; P10636; Potency, µM (doses to about 57.4 µM), without a hit: top-dose activity, negative = inhibition, actives largely listed as inhibitors; 270,000 compounds, 2.1% hits; recombinant tau K18 P301L, heparin-induced fibrillization, ThT fluorescence; note: potency is the fitted concentration of half-maximal effect; nearly all actives have a fitted effect of over 55% in size
Target sequence (P10636 561-689 P618L limits assumed): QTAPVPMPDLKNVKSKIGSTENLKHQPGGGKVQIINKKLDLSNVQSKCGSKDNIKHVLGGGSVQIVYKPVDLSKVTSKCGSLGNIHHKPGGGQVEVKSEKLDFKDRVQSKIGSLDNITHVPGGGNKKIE
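Recombinant human tau K18 fragment […] carrying P301L, 15 uM unlabeled plus 0.24 uM Alexa 594-labeled, was fibrillized with 20 uM heparin in 100 mM sodium acetate pH 7 for 6 hr at 37 C; 30 uM ThT fluorescence read after 1 hr.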
PNC assembly inh = perinucleolar compartment assembly inhibition; AID 2417; PC3M PTB-GFP, PNC prevalence imaging, 16 h; hits give low values; 140,000 compounds, 3.1% hits; activity change (PNC), negative = inhibition, % at 10 µM;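 active = readout at or below -70, meaning at least 70% loss of cells showing the perinucleolar compartment, a nuclear body marking cancer cells; inconclusive = readout between -30 and a set limit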;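 note: plate controls were DMSO wells for no effect and camptothecin positive control wells for full effect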
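Read-out is percentage of cells bearing a perinucleolar compartment, from automated 20x imaging of fixed, Hoechst-stained PC3M PTB-GFP cells. Cells were seeded 4 h, then exposed 16 h to compound (23 nl of library stock) in duplicate plates.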
Tau fluor cs = counter-screen for tau fibril formation inhibitors | tau K18 P301L (four-repeat tau fragment) Alexa594 fluorescence, heparin fibrillization | Potency, µM (series often up to 57.7 µM), for inactives: top-dose activity change, negative = decrease | 280,000 compounds, 0.93% hits | AID 1463; note: potency is the fitted concentration of half-maximal effect; nearly all actives have a fitted effect of over 55% in size
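Human K18 P301L tau (15 uM unlabeled plus 0.24 uM Alexa 594-labeled, final) in 100 mM sodium acetate pH 7 was mixed with compound and 20 uM heparin and incubated 6 hr at 37 C.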
NPSR antag = antagonists of human neuropeptide S receptor cAMP signaling; 220,000 compounds, 1% hits; Potency, µM (top dose mostly 38.3 µM), for the others: at the highest dose activity change, negative = inhibition, usual class: inhibitors; CHO-NPSR cells, cAMP TR-FRET, antagonist mode; note: potency is the fitted concentration of half-maximal effect; nearly all actives have a fitted effect of over 50% in size
Tau fibril FP = tau fibrillization inhibition (FP); Potency, µM (doses to about 57.7 µM), inactives show top-dose activity, negative = inhibition, hits mostly inhibitors; P10636; 280,000 compounds, 0.39% hits; AID 1468; K18 P301L tau heparin fibrillization, Alexa594 FP, 6 h; note: potency is the fitted concentration of half-maximal effect; nearly all actives have a fitted effect of over 55% in size
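FP of Alexa 594-tau after heparin (20 uM) induction. Substrate: human K18 P301L, 15 uM unlabeled, 0.24 uM labeled. Buffer 100 mM sodium acetate pH 7. 6 hr, 37 C.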
* = called active by the depositor; [ ] = dose if it differs, or a comment. Hits are enriched below; roughly 5.1% of the tested compounds scored in any of these assays. Unless noted, calls come from the whole dose curve; as a rule, active = well fitted curve in the direction sought with a large enough effect; inconclusive = small, poorly fitted or top-dose-only effect, or another doubt; inactive = no such curve, though single readings can be large; an effect the other way counts as inactive or inconclusive. Unless noted, % is set by controls: 0 for no effect and ±100 for the full control effect.

For N#CCC(=O)Nc1ccccc1C(=O)O the results were KDM4E inh inconclusive, Tau fibril ThT -8.0%, PNC assembly inh 29.9, Tau fluor cs 0.0%, NPSR antag -16.6%[46.1 µM] and Tau fibril FP 2.4%.
For CCCC(=O)Nc1ccc2nc(SCC(=O)Nc3ccc(N4CCOCC4)c(Cl)c3)sc2c1 the results were KDM4E inh -11.6%, Tau fibril ThT inconclusive, PNC assembly inh -2.7, Tau fluor cs 14.1µM*[quencher], NPSR antag -25.1%[46.1 µM] and Tau fibril FP 5.4%.
Screening COC(=O)c1sc(N2C(=O)c3oc4ccc(C)cc4c(=O)c3C2c2ccc(OC)cc2)nc1C (stereo unspecified) returned Tau fibril ThT inconclusive, Tau fluor cs -8.1% and Tau fibril FP 5.4%.
For O=c1oc2cc(O)ccc2cc1-c1nc2c(s1)CCc1ccccc1-2 the results were KDM4E inh inconclusive, Tau fibril ThT -8.6%, PNC assembly inh inconclusive, Tau fluor cs 11.2µM*[quencher], NPSR antag -5.6% and Tau fibril FP -18.6%.
CC(C)(C)C(=O)Nc1ccc2nc(SCCOc3ccccc3Cl)sc2c1 was read as Tau fibril ThT -13.0%, Tau fluor cs -24.0% and Tau fibril FP inconclusive.
For Cc1cccnc1Nc1nc(-c2ccc(O)cc2)cs1 the results were KDM4E inh -11.9%, Tau fibril ThT 12.6µM*, PNC assembly inh inconclusive, Tau fluor cs 17.8µM*[quencher], NPSR antag -13.9%[46.1 µM] and Tau fibril FP 12.2%.
Cc1ccn2cc(CSc3ccccc3)nc2c1 was read as KDM4E inh -7.1%, Tau fibril ThT -3.9%, PNC assembly inh -111.7*, Tau fluor cs -7.2%, NPSR antag -8.7%[46.1 µM] and Tau fibril FP 6.3%.
Screening CC(C)c1ccc(C2N3CC4(C)CN2CC(c2ccccc2)(C3)C4=O)cc1 (stereo unspecified) returned Tau fibril ThT inconclusive, Tau fluor cs -14.8% and Tau fibril FP 0.6%.
Screening COc1ccc(Nc2nc(C)c(-c3ccccc3)s2)cc1 returned KDM4E inh inconclusive, Tau fibril ThT 5.62µM*, PNC assembly inh -24.5, Tau fluor cs 8.91µM*[quencher], NPSR antag inconclusive and Tau fibril FP 7.3%.
Screening CCN(C(=O)Cn1c(C(=O)OC)cc2oc3ccccc3c21)c1cccc(C)c1 returned Tau fibril ThT -17.3%, Tau fluor cs -7.3% and Tau fibril FP -1.8%.
For Cc1ccc(C)c(N2CCN(C(=O)c3ccc4c(Cl)c5c(nc4c3)CCCC5)CC2)c1 the results were Tau fibril ThT inconclusive, Tau fluor cs -11.8% and Tau fibril FP -4.6%.
For Cc1cc(C)c(OCC(=O)Nc2nnn(C)n2)c(Br)c1 the results were KDM4E inh -7.5%, Tau fibril ThT -4.3%, PNC assembly inh -100.0*, Tau fluor cs -1.4%, NPSR antag 4.5%[46.1 µM] and Tau fibril FP -0.7%.
For CCC1CN(C(=O)Nc2cccc3c2CCCC3)c2cc(Cl)ccc2O1 (stereo unspecified) the results were Tau fibril ThT 8.1%, Tau fluor cs -22.4% and Tau fibril FP -6.7%.
`CC(=O)C(C(C)=O)C1(O)C(=O)c2ccccc2C1=O` gave KDM4E inh -27.6%, Tau fibril ThT 2.82µM*, PNC assembly inh 25.3, Tau fluor cs -10.1%, NPSR antag 27.4% and Tau fibril FP inconclusive.
`CC(=O)c1ccc(N2CCN(C(=O)CCCCn3c(=O)[nH]c4ccccc4c3=O)CC2)cc1` gave Tau fibril ThT inconclusive, Tau fluor cs -4.0% and Tau fibril FP -2.0%.
For CCOC(=O)c1c(C)n(-c2ccc(C)cc2)c2ccc(OCC(O)CNCCCO)cc12 (stereo unspecified) the results were KDM4E inh 0.2%, Tau fibril ThT -16.8%, Tau fluor cs -9.3%, NPSR antag -28.1% and Tau fibril FP 12.5%.
Screening O=C(NCCc1c[nH]c2ccccc12)C1CCC(Cn2c(=S)[nH]c3ccccc3c2=O)CC1 (stereo unspecified) returned KDM4E inh 0.4%, Tau fibril ThT inconclusive, PNC assembly inh 24.9, Tau fluor cs 3.98µM*[quencher], NPSR antag -25.4%[46.1 µM] and Tau fibril FP 0.2%.
